Values joined by “and” are separate entries in the source; they are usually repeats but may differ in a detail not shown here. Identical values can stand only once. Inconclusive results are not listed. The source holds several records for some structures; these can differ, active in one and inactive in another. Active and inactive are the calls of the source. Unless noted, calls come from the whole dose curve; as a rule, active = well fitted curve in the direction sought with a large enough effect in the repeat runs; inconclusive = weak or mixed curves; inactive = no such curve, though single readings can be large; an effect the other way counts as inactive or inconclusive.

The nature of test [1]: qHTS assay to identify small molecule agonists of H2AX - cell viability counter screen (AID 1224847; calls by dose curve; note: nearly all actives have a fitted effect of over 30% in size; note: potency is the fitted concentration of half-maximal effect;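 for activity change, negative = cytotoxicity: wild-type CHO-K1 cells; top concentration of the series differs between compounds; % is set by controls: 0 for no effect and ±100 for the full control effect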). Put shortly: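 Counter-screen for viability: CellTiter-Glo ATP luminescence read after 3 h compound treatment (15-point titration, 0.76% DMSO final) of CHO-K1 cells at 37C, with 30 min room-temperature reagent incubation.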
For orientation: In qHTS, concentration-response curves come from the screen itself.

Test [2] is described as follows: qHTS assay to identify small molecule antagonists of the estrogen related receptor (ERR) signaling pathway from Tox21 library (AID 1224848). Note: potency is the fitted concentration of half-maximal effect; nearly all actives have a fitted effect of over 50% in size. The essentials: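 Reading was by luminescence 30 min after ONE-Glo addition. Before that, ERR cells at 2,000 per well had rested 6 h at 37 C/5% CO2 and then received pin-tooled compounds in DMSO for 18 h at 37 C.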
Test [3] is described as follows: qHTS assay to identify small molecule agonists of the estrogen related receptor (ERR) signaling pathway from Tox21 library (AID 1224849; calls by dose curve; note: % is set by controls: 0 for no effect and ±100 for the full control effect; nearly all actives have a fitted effect of over 15% in size). The conditions noted are these: ERR reporter cell line, ONE-Glo luciferase, 18 h; at 92.4 µM (top of the series) unless noted. Put shortly: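 Agonist signal is luciferase luminescence from an ERR reporter cell line treated 18 h at 37 C with DMSO-dissolved compounds, read 30 min after ONE-Glo addition at room temperature.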

Test [4] in a line: qHTS RealTime-Glo MT Cell Viability Assay in HepG2 cells - 24 hour (AID 1224867). For activity change, negative = cytotoxicity: % is set by controls: 0 for no effect and ±100 for the full control effect. Note: nearly all actives have a fitted effect of over 50% in size. Note: potency is the fitted concentration of half-maximal effect. Put shortly:
(§1)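 Tox21 10K library screened in qHTS format on HepG2 cells carrying RealTime-Glo reagents. Compounds were added after a 5 h preincubation, and the luminescent signal from continuous culture was measured repeatedly during 40 h treatment.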

A short description of test [5]: A CellTox Green Cytotoxicity Assay to monitor cytotoxicity in HEK293 cells - 0 hour (AID 1224869). Note: % is set by controls: 0 for no effect and ±100 for the full control effect; nearly all actives have a fitted effect of over 50% in size. Put shortly: (§2)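 Cytotoxicity was tracked continuously in HEK293 cells by a DNA-binding dye excluded from viable cells. Compounds were transferred in DMSO 5 h after seeding; fluorescence was recorded at intervals up to 40 h.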
Test [6] is described as follows: qHTS RealTime-Glo MT Cell Viability Assay in HepG2 cells - 40 hour (AID 1224870). Note: nearly all actives have a fitted effect of over 50% in size. Note: potency is the fitted concentration of half-maximal effect. Put shortly: (§3)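 Real-time viability: cells seeded at 600 per well together with NanoLuc and cell-permeant prosubstrate, compounds added after 5 h incubation. Luminescence tracked at 0, 8, 16, 24, 32 and 40 h of exposure.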
The nature of test [7]: qHTS RealTime-Glo MT Cell Viability Assay in HepG2 cells - 8 hour (AID 1224873). Note: nearly all actives have a fitted effect of over 55% in size. Note: potency is the fitted concentration of half-maximal effect. Put shortly:
as §3

Test [8] in a line: A CellTox Green Cytotoxicity Assay to monitor cytotoxicity in HepG2 cells - 16 hour (AID 1224876). Note: nearly all actives have a fitted effect of over 45% in size. Note: potency is the fitted concentration of half-maximal effect. Put shortly: (§4)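 Real-time, homogeneous cytotoxicity readout: dead-cell DNA staining by CellTox Green in HepG2 monolayers, fluorescence measured at timed intervals up to 40 h of continuous compound exposure.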
Test [9] is described as follows: qHTS RealTime-Glo MT Cell Viability Assay in HepG2 cells - 32 hour (AID 1224877). Note: nearly all actives have a fitted effect of over 55% in size. Note: potency is the fitted concentration of half-maximal effect. Put shortly:
as §1

Test [10] in a line: qHTS RealTime-Glo MT Cell Viability Assay in HEK293 cells - 0 hour (AID 1224880). Note: top concentration of the series differs between compounds; % is set by controls: 0 for no effect and ±100 for the full control effect; nearly all actives have a fitted effect of over 45% in size. The essentials:
(§5)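 Nonlytic bioluminescent viability monitoring. HEK293 at 600 cells/well with reagent; 5 h settle; compound transfer by pintool; plates held at 37 C and read at set time points.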

Test [11] is described as follows: A CellTox Green Cytotoxicity Assay to monitor cytotoxicity in HepG2 cells - 0 hour (AID 1224882). Note: % is set by controls: 0 for no effect and ±100 for the full control effect; nearly all actives have a fitted effect of over 35% in size. The essentials:
as §4

Test [12] in a line: qHTS RealTime-Glo MT Cell Viability Assay in HEK293 cells - 32 hour (AID 1224868). Note: nearly all actives have a fitted effect of over 50% in size. Note: potency is the fitted concentration of half-maximal effect. The essentials:
(§6)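 Luminescence generated by NanoLuc from substrate produced by living HEK293 cells served as the viability signal. Each value reflects the reading at its stated time point during continuous 40 h compound exposure at 37 C.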

A short description of test [13]: A CellTox Green Cytotoxicity Assay to monitor cytotoxicity in HEK293 cells - 40 hour (AID 1224871). Note: nearly all actives have a fitted effect of over 45% in size. Note: potency is the fitted concentration of half-maximal effect. Put shortly: as §2
A short description of test [14]: qHTS RealTime-Glo MT Cell Viability Assay in HEK293 cells - 16 hour (AID 1224872). For activity change, negative = cytotoxicity: top concentration of the series differs between compounds; % is set by controls: 0 for no effect and ±100 for the full control effect. Note: nearly all actives have a fitted effect of over 50% in size. Note: potency is the fitted concentration of half-maximal effect. The essentials:
as §6

A short description of test [15]: qHTS RealTime-Glo MT Cell Viability Assay in HEK293 cells - 40 hour (AID 1224874). For max response: % is set by controls: 0 for no effect and ±100 for the full control effect. Note: nearly all actives have a fitted effect of over 50% in size. Note: potency is the fitted concentration of half-maximal effect. The conditions noted are these: RealTime-Glo luminescence; max response: stronger effect = lower value. The essentials: as §5
A short description of test [16]: A CellTox Green Cytotoxicity Assay to monitor cytotoxicity in HEK293 cells - 24 hour (AID 1224875). Note: nearly all actives have a fitted effect of over 45% in size. Note: potency is the fitted concentration of half-maximal effect. Put shortly:
as §2

Test [17] in a line: A CellTox Green Cytotoxicity Assay to monitor cytotoxicity in HepG2 cells - 24 hour (AID 1224878). Note: nearly all actives have a fitted effect of over 45% in size. Note: potency is the fitted concentration of half-maximal effect. Put shortly: as §4
Test [18] in a line: A CellTox Green Cytotoxicity Assay to monitor cytotoxicity in HepG2 cells - 40 hour (AID 1224879). Note: nearly all actives have a fitted effect of over 40% in size. Note: potency is the fitted concentration of half-maximal effect. The essentials: as §4
Test [19] in a line: A CellTox Green Cytotoxicity Assay to monitor cytotoxicity in HEK293 cells - 32 hour (AID 1224881). Note: nearly all actives have a fitted effect of over 40% in size. Note: potency is the fitted concentration of half-maximal effect. The essentials:
as §2

As for `Clc1ccc(C(Cl)(Cl)Cl)c(Cl)c1`, the Potency result in test [1], in [4], in [5], in test [6], in test [7] and in test [8] was “inactive” in each case. For the same molecule, the Potency entry in test [9], in test [10] and in test [11] was “inactive” in each case. Further, the Potency in test [2] was 61.6 µM (active). Moreover, in test [3], the activity change, positive = activation was -45.2% (inactive).
Turning to `C[C@]12CC[C@@H]3c4ccc(OC(=O)N(CCCl)CCCl)cc4CC[C@H]3[C@@H]1CC[C@@H]2O`, the Potency result in [1], in test [4], in test [12], in test [5], in test [6] and in test [13] was “inactive” each time. For the same molecule, the Potency result in test [14], in test [7], in [16], in test [8], in [17] and in test [18] was “inactive” in each case. Also, the Potency result in test [10] and in [19] was “inactive” each time. In addition, the activity change, positive = activation in [3] is -21.8% [at 42.5 µM] (inactive). Further, the max response in test [15] is -6.19% (inactive).
Consider `C=CCC1=C(C)C(OC(=O)C2C(C=C(C)C)C2(C)C)CC1=O` (stereo not given), for which the Potency in test [1] was 60.1 µM (active); in test [12], 26 µM (active); in test [14], 20.7 µM (active); in test [15], 41.2 µM (active); in test [16], 51.9 µM (active); in [19], 51.9 µM (active). In addition, in test [3], the activity change, positive = activation is -28.6% (inactive). The Potency entry in test [5], in [6], in [9] and in test [10] was “inactive” in each case.
With `O=C(O)C1C2CCC(O2)C1C(=O)O` (stereo not given), the Potency result in [1], in test [4], in test [5], in test [6], in test [13] and in [14] was “inactive” each time. Moreover, the Potency result in [7], in [16], in [9], in test [17], in [10] and in test [19] was “inactive” each time. In addition, the Potency result in test [11] is “inactive”. Besides, the activity change, positive = activation in [3] is 4.71% (inactive).
For `CC[C@H]1C[C@@H]2C[C@H]3c4[nH]c5ccc(OC)cc5c4CCN(C2)[C@@H]13`, the Potency result in test [1], in test [13], in [14], in test [7], in test [16] and in [9] was “inactive” in each case. In addition, the Potency result in test [10], in test [19] and in test [11] was “inactive” throughout. The Potency in test [2] is 30.1 µM (active); in test [17], 54 µM (active); in test [18] it was 54 µM (active). The activity change, positive = activation in test [3] was -44.1% (inactive).
Take `Oc1ccc(C(c2ccc(O)cc2)(C(F)(F)F)C(F)(F)F)cc1`: the Potency in [1] is 113 µM (active); in [12], 43.4 µM (active); in test [13], 43.4 µM (active) and inactive; in test [8] it was 54.9 µM (active); in [17], 54.7 µM (active) and 24.5 µM (active); in test [18], 54.7 µM (active) and 54.9 µM (active). Further, the Potency in test [19] was 43.4 µM (active) and inactive. For the same molecule, the activity change, positive = activation in test [3] is -65.7% (inactive) and -36.3% (inactive). In addition, the Potency result in [4], in test [5], in [6], in test [7], in test [9] and in test [10] was “inactive” in each case. Moreover, in [11], the Potency result is “inactive”.
In the case of `N#CSCSC#N`, the Potency was 51.6 µM (active) and 50 µM (active) in test [1]; 50.1 µM (active) and 19.3 µM (active) in test [4]; 12.6 µM (active) and 21.7 µM (active) in test [12]; 50.1 µM (active) and 21.7 µM (active) in test [6]; 19.3 µM (active) in [13]; 12.6 µM (active) and 15.3 µM (active) in test [14]. In addition, the Potency in test [7] is 21.7 µM (active); in [15], 11.2 µM (active) and 21.7 µM (active); in test [16], 54.4 µM (active); in [8] it was 56.2 µM (active) and 24.3 µM (active); in test [9], 50.1 µM (active) and 19.3 µM (active); in [17], 50.1 µM (active) and 19.3 µM (active). Besides, the Potency in [18] is 39.8 µM (active) and 17.2 µM (active); in test [19] it was 43.2 µM (active). Besides, the activity change, positive = activation in test [3] is -81.6% (inactive) and -76.5% (inactive). The Potency entry in [5], in test [10] and in test [11] was “inactive” in each case.
`C[C@H]1CC[C@@H]2[C@@H](C)[C@H]3[C@H](C[C@H]4[C@@H]5CC=C6CC(O[C@@H]7O[C@H](CO)[C@H](O)[C@H](O[C@@H]8O[C@H](CO)[C@@H](O)[C@H](O)[C@H]8O)[C@H]7O[C@H]7O[C@@H](C)[C@H](O)[C@@H](O)[C@H]7O)CC[C@]6(C)[C@H]5CC[C@]34C)N2C1` (stereo not given in full): the Potency in test [1] was 32.9 µM (active); in test [4], 50.6 µM (active); in test [12] it was 14.3 µM (active); in test [6] it was 56.7 µM (active); in test [13], 7.14 µM (active); in test [14] it was 12.7 µM (active). The Potency in test [7] was 45.1 µM (active); in test [15] it was 14.3 µM (active); in test [16], 4.51 µM (active); in test [8], 22.6 µM (active); in test [9], 50.6 µM (active); in test [17], 11.3 µM (active). Also, the values for the Potency in test [18] and in [19] were 22.6 µM (active) and 5.06 µM (active), respectively. For the same molecule, the activity change, positive = activation in test [3] is -50.4% (inactive). The Potency entry in [5] is “inactive”.
Take `C[CH2][Hg][N]1C(=O)C2C(C1=O)C1(Cl)C(Cl)=C(Cl)C2(Cl)C1(Cl)Cl` (stereo not given): the Potency was 13.5 µM (active) in [1]; 6.57 µM (active) in test [4]; 2.33 µM (active) in [12]; 6.57 µM (active) in test [6]; 4.65 µM (active) in test [13]; 2.61 µM (active) in test [14]. Also, the Potency was 7.37 µM (active) in test [7]; 2.08 µM (active) in [15]; 4.65 µM (active) in test [16]; 6.57 µM (active) in test [9]; 7.37 µM (active) in test [17]; 6.57 µM (active) in [18]. Further, in test [19], the Potency is 4.65 µM (active). For the same molecule, the activity change, positive = activation in test [3] is -76.3% [at 19 µM] (inactive). Besides, the figures for the cytotoxicity in [5] and in [11] were -0.189% [at 15.8 µM] (inactive) and 1.33% [at 15.8 µM] (inactive), respectively. Further, in test [10], the activity change, negative = cytotoxicity is -4.29% [at 15.8 µM] (inactive).
With `O=C(CCl)C(Cl)Cl`, the Potency entry in test [1], in test [5], in [7], in [8] and in [10] was “inactive” throughout. Besides, the activity change, positive = activation in test [3] was -73% (inactive). Further, the Potency in test [12] was 17.5 µM (active); in test [13] it was 24.8 µM (active); in [14] it was 17.5 µM (active); in [15] it was 17.5 µM (active); in test [18], 49.4 µM (active); in test [19], 27.8 µM (active).
On to `CC1(c2ccc(Oc3ccccc3)cc2)OC(=O)N(Nc2ccccc2)C1=O` (stereo not given), for which the Potency in [1] is 50.8 µM (active); in test [4] it was 49.3 µM (active); in test [12] it was 43.9 µM (active); in test [7], 49.3 µM (active); in test [18], 55.3 µM (active). Besides, the activity change, positive = activation in [3] is -64.5% (inactive). In test [10], the Potency result was “inactive”.
